# According to PubChem BioAssay:
# The source made the active and inactive calls. No stated cut-off is given here; in the data, active means fold change permeability below about 0.7 or above about 1.3; inactive means in between.
# Assay: compounds altering in vitro BBB leakiness – cell-based, FITC-avidin fluorescence, HTS, primary screen (AID 1963498); further: test concentration not given here
# Details: brain endothelial barrier, actives lie on both sides
row,SMILES,fold change permeability
1,O=C(CCCN1CCC(O)(c2cccc(C(F)(F)F)c2)CC1)c1ccc(F)cc1,1.6 (active)
2,CC(C)c1ccc2oc3nc(N)c(C(=O)O)cc3c(=O)c2c1,1 (inactive)
3,Cc1ccc(/C=N\NC(=O)c2n[nH]c3c2CCCC3)cc1,1.1 (inactive)
4,NC(Cc1ccc(Cl)cc1)C(=O)O (stereo not given),0.9 (inactive)
5,NC(=O)N1c2ccccc2C=Cc2ccccc21,1.1 (inactive)
6,Cc1ccccc1N1C(=O)c2cc(S(N)(=O)=O)c(Cl)cc2NC1C (stereo not given),0.8 (inactive)
7,O=c1c(-c2ccc(O)cc2)coc2cc(O)cc(O)c12,0.8 (inactive)
8,CN1CCC(=C2c3ccccc3CCn3c(C=O)cnc32)CC1,1 (inactive)
9,Nc1c(S(=O)(=O)O)cc(Nc2ccc(Nc3nc(Cl)nc(Nc4cccc(S(=O)(=O)O)c4)n3)c(S(=O)(=O)O)c2)c2c1C(=O)c1ccccc1C2=O,0.7 (active)
10,CNC(=O)c1cc2c(cn1)[nH]c1ccccc12,0.8 (inactive)
11,CC1(C)SCCN(S(=O)(=O)c2ccc(OCC#CCO)cc2)[C@H]1C(=O)NO,1.1 (inactive)
12,CC#C[C@]1(O)CC[C@H]2[C@@H]3CCC4=CC(=O)CCC4=C3[C@@H](c3ccc(N(C)C)cc3)C[C@@]21C,0.8 (inactive)
13,CN1Cc2c(N)cccc2C(c2ccccc2)C1 (stereo not given),1 (inactive)
14,COc1ccccc1CNCCCCCCNCCCCCCCCNCCCCCCNCc1ccccc1OC,0.8 (inactive)
15,Nc1cc(Cl)c(NC2=NCCN2)c(Cl)c1,1 (inactive)
16,C[C@@H](O[C@H]1OCCN(Cc2nn(P(=O)(O)O)c(=O)[nH]2)[C@H]1c1ccc(F)cc1)c1cc(C(F)(F)F)cc(C(F)(F)F)c1,1.4 (active)
17,Cc1c(OCC(F)(F)F)ccnc1CS(=O)c1nc2ccccc2[nH]1 (stereo not given),1.6 (active)
18,NC(N)=NC(N)=Nc1cccc(Cl)c1,1.2 (inactive)
19,Clc1ccccc1C(c1ccccc1)(c1ccccc1)n1ccnc1,1.2 (inactive)
20,Oc1ccc(-c2nc(-c3ccc(F)cc3)c(-c3ccncc3)[nH]2)cc1,1.1 (inactive)

row,SMILES,fold change permeability
1,O=C(Nc1ccc(Oc2ccc(Cl)cn2)c(Cl)c1)c1ccccn1,1.5 (active)
2,CCC(C)N(C)C(=O)c1cc2ccccc2c(-c2ccccc2Cl)n1 (stereo not given),0.9 (inactive)
3,CC(CN1c2ccccc2Sc2ccccc21)N(C)C (stereo not given),1.2 (inactive)
4,O=C(O)c1cc(=O)c2ccccc2[nH]1,1.6 (active)
5,C[C@H](N[C@@H](CCc1ccccc1)C(=O)O)C(=O)N1CCC[C@H]1C(=O)O,0.6 (active)
6,Nc1nc(OCc2ccccc2)c2[nH]cnc2n1,1 (inactive)
7,COC(=O)[C@H]1[C@H]2C[C@@H]3c4[nH]c5cc(OC)ccc5c4CCN3C[C@H]2C[C@@H](OC(=O)c2cc(OC)c(OC)c(OC)c2)[C@@H]1OC,1.5 (active)
8,Cc1cc(NC(=O)Nc2ccc3c(ccn3C)c2)sn1,1.2 (inactive)
9,Cc1ccc(O)c(N=Nc2ccccc2)n1,1.2 (inactive)
10,Nc1ncnc2c1nc(Sc1ccc(Cl)cc1)n2C1OC2COP(=O)(O)O[C@@H]2[C@@H]1O (stereo not given in full),0.9 (inactive)
11,CCc1c(C)[nH]c2c1C(=O)C(CN1CCOCC1)CC2 (stereo not given),1 (inactive)
12,OCCN1CCN(CC/C=C2/c3ccccc3Sc3ccc(C(F)(F)F)cc32)CC1,1.2 (inactive)
13,NS(=O)(=O)c1cccc2c1c([N+](=O)[O-])cc1nc(O)c(O)nc12,0.9 (inactive)
14,COc1ccc(S(=O)(=O)N(CC(=O)NO)CC(C)C)cc1,1.1 (inactive)
15,CC(=O)OCC1=C(C(=O)O)N2C(=O)[C@@H](NC(=O)Cc3cccs3)[C@H]2SC1,0.8 (inactive)
16,Cc1ccc2c(c1CCC(=O)O)CC[C@@H](NS(=O)(=O)c1ccc(Cl)cc1)C2,0.8 (inactive)
17,CN(C)CC/C=C1\c2ccccc2COc2ccccc21,1.4 (active)
18,C[C@H](Cc1ccc(O)c(O)c1)[C@@H](C)Cc1ccc(O)c(O)c1,1 (inactive)
19,O=C(O)c1cc2cc(Cc3cccnc3)ccc2o1,0.8 (inactive)
20,CCOC(=O)[C@@H](N)CCC(=O)N[C@@H](CSCc1ccccc1)C(=O)N[C@@H](C(=O)OCC)c1ccccc1,1.3 (active)
